Measurements published in PubChem BioAssay (Tox21).
Records with an inconclusive call do not appear. The source made the active and inactive calls. Unless noted, the call rests on the fitted dose curve; in most records, active means well fitted curve in the direction sought with a large enough effect in the repeat runs; inconclusive means weak or mixed curves; inactive means no such curve, though single readings can be large; an effect the other way counts as inactive or inconclusive.

Tests used:
[1] = A CellTox Green Cytotoxicity Assay to monitor cytotoxicity in HepG2 cells - 16 hour (AID 1224876); further: nearly all actives have a fitted effect of over 45% in size
Procedure, shortened: (§1)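 First, HepG2 cells (600/well) mixed with reagent were plated; second, after 5 h at 37 C they received compounds via pintool; third, fluorescence was measured at 0 h through 40 h at 8 h intervals.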

[2] = qHTS RealTime-Glo MT Cell Viability Assay in HepG2 cells - 32 hour (AID 1224877); further: nearly all actives have a fitted effect of over 55% in size
Procedure, shortened: (§2)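 Cell number in HepG2 cultures estimated from NanoLuc luminescence generated by metabolic reduction of a prosubstrate by living cells. The homogeneous, nonlytic format allowed repeated reads at 0, 8, 16, 24, 32 and 40 h of compound exposure.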

[3] = A CellTox Green Cytotoxicity Assay to monitor cytotoxicity in HepG2 cells - 24 hour (AID 1224878); further: nearly all actives have a fitted effect of over 45% in size
Procedure, shortened: as §1

[4] = A CellTox Green Cytotoxicity Assay to monitor cytotoxicity in HepG2 cells - 40 hour (AID 1224879); further: nearly all actives have a fitted effect of over 40% in size
Procedure, shortened: as §1

[5] = qHTS RealTime-Glo MT Cell Viability Assay in HEK293 cells - 0 hour (AID 1224880); further: top concentration of the series differs between compounds; nearly all actives have a fitted effect of over 45% in size
Procedure, shortened: (§3)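 600 HEK293 cells per well, dispensed already mixed with RealTime-Glo MT reagents. Compound dosing came 5 h later. The same wells were read for luminescence at 0, 8, 16, 24, 32 and 40 h of exposure at 37 C.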

[6] = A CellTox Green Cytotoxicity Assay to monitor cytotoxicity in HEK293 cells - 32 hour (AID 1224881); further: nearly all actives have a fitted effect of over 40% in size
Procedure, shortened: (§4)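 Dead-cell fluorescence measured kinetically: asymmetric cyanine dye, HEK293, 600 cells/well, 5 h settle, 23 nL cpd/DMSO, 37 C, reads 0–40 h every 8 h.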

[7] = A CellTox Green Cytotoxicity Assay to monitor cytotoxicity in HepG2 cells - 0 hour (AID 1224882); further: nearly all actives have a fitted effect of over 35% in size
Procedure, shortened: as §1

[8] = A CellTox Green Cytotoxicity Assay to monitor cytotoxicity in HepG2 cells - 32 hour (AID 1224883); further: nearly all actives have a fitted effect of over 50% in size
Procedure, shortened: as §1

[9] = A CellTox Green Cytotoxicity Assay to monitor cytotoxicity in HEK293 cells - 8 hour (AID 1224884); further: nearly all actives have a fitted effect of over 35% in size
Procedure, shortened: as §4

[10] = qHTS RealTime-Glo MT Cell Viability Assay in HepG2 cells - 16 hour (AID 1224885); further: nearly all actives have a fitted effect of over 50% in size
Procedure, shortened: as §2

[11] = qHTS RealTime-Glo MT Cell Viability Assay in HEK293 cells - 24 hour (AID 1224886); further: top concentration of the series differs between compounds; nearly all actives have a fitted effect of over 50% in size
Procedure, shortened: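 Homogeneous bioluminescent viability format in HEK293 cells (600 cells/well). Following 5 h at 37 C/5% CO2, 23 nL compound was pintooled; the signal was measured repeatedly during 40 h incubation.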

[12] = qHTS RealTime-Glo MT Cell Viability Assay in HEK293 cells - 8 hour (AID 1224887); further: top concentration of the series differs between compounds; nearly all actives have a fitted effect of over 50% in size
Procedure, shortened: as §3

[13] = A CellTox Green Cytotoxicity Assay to monitor cytotoxicity in HEK293 cells - 16 hour (AID 1224888); further: nearly all actives have a fitted effect of over 35% in size
Procedure, shortened: as §4

[14] = qHTS RealTime-Glo MT Cell Viability Assay in HepG2 cells - 0 hour (AID 1224889); further: nearly all actives have a fitted effect of over 50% in size
Procedure, shortened: as §2

[15] = A CellTox Green Cytotoxicity Assay to monitor cytotoxicity in HepG2 cells - 8 hour (AID 1224890); further: nearly all actives have a fitted effect of over 45% in size
Procedure, shortened: as §1

[16] = qHTS assay to identify small molecule antagonists of the estrogen receptor alpha (ER-alpha) signaling pathway using the BG1 cell line in the presence of 0.1 nM 17-beta-estradiol - cell viability counter screen (AID 1259241); further: nearly all actives have a fitted effect of over 40% in size
Procedure, shortened: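 VM7Luc4E2 cells (endogenous full-length ER-alpha, 4xERE-luciferase), cultured 5 days in charcoal-stripped serum, exposed to compounds with 0.1 nM 17beta-estradiol (final) for 22 hr at 37C. Viability read in same wells as live-cell protease fluorescence after 30 min.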

[17] = qHTS assay to identify small molecule antagonists of the androgen receptor (AR) signaling pathway using the MDA cell line in the presence of 0.5 nM R1881 - cell viability counter screen (AID 1259242); further: nearly all actives have a fitted effect of over 45% in size
Procedure, shortened: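 qHTS format. MDA-kb2 (MMTV-luc, AR/GR responsive) + cpd + 0.5 nM R1881 final, 16 hr 37C/0% CO2 → CellTiter-Fluor 30 min → fluorescence intensity.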

[18] = molecular target: Estrogen receptor (Homo sapiens) (UniProt P03372); test: qHTS assay to identify small molecule antagonists of the estrogen receptor alpha (ER-alpha) signaling pathway using the BG1 cell line in the presence of 0.1 nM 17-beta-estradiol (AID 1259244); further: nearly all actives have a fitted effect of over 50% in size
Estrogen receptor (Homo sapiens), sequence (P03372 whole entry, looked up): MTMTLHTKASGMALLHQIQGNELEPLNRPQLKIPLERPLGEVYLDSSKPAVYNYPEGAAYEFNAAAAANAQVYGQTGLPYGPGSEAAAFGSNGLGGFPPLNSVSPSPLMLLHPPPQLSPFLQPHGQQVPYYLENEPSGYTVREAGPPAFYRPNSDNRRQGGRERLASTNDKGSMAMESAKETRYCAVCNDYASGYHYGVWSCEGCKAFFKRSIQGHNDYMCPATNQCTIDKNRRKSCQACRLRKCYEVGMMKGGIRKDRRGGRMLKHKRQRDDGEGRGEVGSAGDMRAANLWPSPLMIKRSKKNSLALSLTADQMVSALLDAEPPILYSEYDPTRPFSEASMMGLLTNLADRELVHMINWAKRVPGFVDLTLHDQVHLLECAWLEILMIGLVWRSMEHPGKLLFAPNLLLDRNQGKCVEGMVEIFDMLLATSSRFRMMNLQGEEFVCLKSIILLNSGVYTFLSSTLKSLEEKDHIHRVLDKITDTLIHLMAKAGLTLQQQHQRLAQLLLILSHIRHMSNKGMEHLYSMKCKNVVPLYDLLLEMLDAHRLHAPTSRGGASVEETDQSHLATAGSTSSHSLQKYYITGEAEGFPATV
Procedure, shortened: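 Reporter is a stably transfected luciferase under four estrogen responsive elements in VM7Luc4E2 cells expressing native full-length ER-alpha; inhibition of 0.1 nM (final) 17beta-estradiol-driven signal over 22 h is read by luminescence.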

[19] = qHTS assay to identify small molecule phospholipidosis (PLD) inducers (AID 1259344; active means well fitted curve in the direction sought with a large enough effect; an effect the other way counts as inactive or inconclusive)
Procedure, shortened: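 Accumulated phospholipid, stained red by LipidTOX during 24 h compound treatment of HepG2 cells at 37 C, is quantified from images as pit number and intensity, normalised per cell using Hoechst-stained nuclei.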

[20] = molecular target: Androgen receptor (Homo sapiens) (UniProt P10275); test: qHTS assay to identify small molecule antagonists of the androgen receptor (AR) signaling pathway using the MDA cell line in the presence of 0.5 nM R1881 (AID 1259243); further: nearly all actives have a fitted effect of over 50% in size
Androgen receptor (Homo sapiens), sequence (P10275 whole entry, looked up): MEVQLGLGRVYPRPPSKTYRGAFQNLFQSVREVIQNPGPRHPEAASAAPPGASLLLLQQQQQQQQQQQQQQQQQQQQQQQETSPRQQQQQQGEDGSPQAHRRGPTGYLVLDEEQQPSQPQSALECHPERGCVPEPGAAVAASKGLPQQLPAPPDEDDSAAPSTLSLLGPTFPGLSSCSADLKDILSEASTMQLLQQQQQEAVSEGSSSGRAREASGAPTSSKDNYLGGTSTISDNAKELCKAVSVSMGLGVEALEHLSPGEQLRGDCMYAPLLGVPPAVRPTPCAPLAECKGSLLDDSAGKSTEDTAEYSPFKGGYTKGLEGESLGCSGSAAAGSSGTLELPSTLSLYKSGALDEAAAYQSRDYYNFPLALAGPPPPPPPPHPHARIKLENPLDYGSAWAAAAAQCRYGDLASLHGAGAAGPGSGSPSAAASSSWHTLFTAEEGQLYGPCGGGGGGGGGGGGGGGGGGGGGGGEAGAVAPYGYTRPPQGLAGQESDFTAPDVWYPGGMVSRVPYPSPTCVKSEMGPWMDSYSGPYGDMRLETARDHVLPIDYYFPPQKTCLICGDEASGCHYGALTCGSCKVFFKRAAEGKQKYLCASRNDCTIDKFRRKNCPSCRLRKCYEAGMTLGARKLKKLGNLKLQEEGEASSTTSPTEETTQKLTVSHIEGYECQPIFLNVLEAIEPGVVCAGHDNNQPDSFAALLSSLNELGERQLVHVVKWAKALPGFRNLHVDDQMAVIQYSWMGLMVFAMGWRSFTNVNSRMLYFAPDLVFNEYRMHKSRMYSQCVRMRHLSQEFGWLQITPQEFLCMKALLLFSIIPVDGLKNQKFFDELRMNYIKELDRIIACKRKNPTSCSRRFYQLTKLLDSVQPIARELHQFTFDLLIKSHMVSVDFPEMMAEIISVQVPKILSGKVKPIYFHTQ
Procedure, shortened: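 Antagonist mode quantitative HTS in MDA-kb2 MMTV-luciferase cells, agonist R1881 at 0.5 nM final, 16 hr exposure at 37C and 0% CO2, luminescent detection.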
On the % scale 0 is the no-effect control and ±100 the full control effect.

CCCCCCCCOC(C)=O
inactive: Potency [1] | outcome [2] | Potency [3] | Potency [4] | outcome [5] | Potency [6] | Potency [7] | Potency [8] | Potency [9] | outcome [10] | Potency [11] | Potency [12] | Potency [13] | Potency [14] | Potency [15] | Potency [16] | Potency [17] | Potency [18]

Cc1ccccc1C
inactive: Potency [1] | outcome [2] | Potency [3] | Potency [4] | outcome [5] | Potency [6] | Potency [7] | Potency [8] | Potency [9] | outcome [10] | Potency [11] | Potency [12] | Potency [13] | Potency [14] | Potency [15] | Potency [16] | Potency [17] | Potency [18]

CCN(Cc1cccc(S(=O)(=O)O)c1)c1ccccc1
inactive: Potency [1] | outcome [2] | Potency [3] | Potency [4] | outcome [5] | Potency [6] | Potency [7] | Potency [8] | Potency [9] | outcome [10] | Potency [11] | Potency [12] | Potency [13] | Potency [14] | Potency [15] | Potency [16] | Potency [17] | Potency [18]

C1CCN2C[C@@H]3C[C@@H](CN4CCCC[C@@H]34)[C@H]2C1
inactive: Potency [1] | outcome [2] | Potency [3] | Potency [4] | outcome [5] | Potency [6] | Potency [7] | Potency [8] | Potency [9] | outcome [10] | Potency [11] | Potency [12] | Potency [13] | Potency [14] | Potency [15] | Potency [16] | Potency [17] | outcome [19]

COc1cc2c3cc1Oc1cc(ccc1O)C[C@@H]1c4c(cc(OC)c(O)c4Oc4ccc(cc4)C[C@@H]3N(C)CC2)CC[N+]1(C)C
inactive: Potency [1] | outcome [2] | Potency [3] | Potency [4] | outcome [5] | Potency [6] | Potency [7] | Potency [8] | Potency [9] | outcome [10] | Potency [11] | Potency [12] | Potency [13] | Potency [14] | Potency [15] | Potency [16] | Potency [17] | outcome [19]

CC(C)(c1ccc(Oc2ccc3c(c2)C(=O)OC3=O)cc1)c1ccc(Oc2ccc3c(c2)C(=O)OC3=O)cc1
inactive: Potency [1] | outcome [2] | Potency [3] | Potency [4] | outcome [5] | Potency [6] | Potency [7] | Potency [8] | Potency [9] | outcome [10] | Potency [11] | Potency [12] | Potency [13] | Potency [14] | Potency [15] | Potency [16] | Potency [18]

O=C1OC(=O)c2cc(Oc3ccc4c(c3)C(=O)OC4=O)ccc21
inactive: Potency [1] | outcome [2] | Potency [3] | Potency [4] | outcome [5] | Potency [6] | Potency [7] | Potency [8] | Potency [9] | outcome [10] | Potency [11] | Potency [12] | Potency [13] | Potency [14] | Potency [15] | Potency [16] | outcome [20] | Potency [18]

CO[Si](CCCS)(OC)OC
inactive: Potency [1] | outcome [2] | Potency [3] | Potency [4] | outcome [5] | Potency [6] | Potency [7] | Potency [8] | Potency [9] | outcome [10] | Potency [11] | Potency [12] | Potency [13] | Potency [14] | Potency [15] | Potency [16] | Potency [17] | Potency [18]

Nc1ccc(/C=C/c2ccc(N)cc2S(=O)(=O)O)c(S(=O)(=O)O)c1
inactive: cytotoxicity increase [1] -10.5% [at 0.29 µM] | activity change, negative = cytotoxic [2] -0.0646% [at 0.29 µM] | cytotoxicity [3] -13.6% [at 0.29 µM] | cytotoxicity increase [4] -16.8% [at 0.29 µM] | activity change, negative = cytotoxicity [5] 3.48% [at 0.29 µM] | cytotoxicity increase [6] -0.592% [at 0.29 µM] | cytotoxicity [7] 1.07% [at 0.29 µM] | cytotoxicity increase [8] -15.7% [at 0.29 µM] | cytotoxicity increase [9] 0.921% [at 0.29 µM] | activity change, negative = cytotoxic [10] 4.55% [at 0.29 µM] | activity change, negative = cytotoxicity [11] 1.86% [at 0.29 µM] | activity change, negative = cytotoxicity [12] 0.0792% [at 0.29 µM] | activity change [13] 0.863% [at 0.29 µM, active compounds read high] | activity change, negative = cytotoxicity [14] 2.99% [at 0.29 µM] | cytotoxicity increase [15] -4.57% [at 0.29 µM] | activity change, negative = cytotoxicity [16] -1.15% [at 0.349 µM] | viability change, negative = cytotoxic [17] 2% [at 0.349 µM] | outcome [19]

O=S1(=O)CCCC1
inactive: Potency [1] | outcome [2] | Potency [3] | Potency [4] | outcome [5] | Potency [6] | Potency [7] | Potency [8] | Potency [9] | outcome [10] | Potency [11] | Potency [12] | Potency [13] | Potency [14] | Potency [15] | Potency [16] | Potency [17] | Potency [18]

CCCCCCCCC(=O)OCC
inactive: Potency [1] | outcome [2] | Potency [3] | Potency [4] | outcome [5] | Potency [6] | Potency [7] | Potency [8] | Potency [9] | outcome [10] | Potency [11] | Potency [12] | Potency [13] | Potency [14] | Potency [15] | Potency [16] | Potency [17] | Potency [18]

CCC1Nc2cc(Cl)c(S(N)(=O)=O)cc2S(=O)(=O)N1 (configuration not stated)
inactive: Potency [1] | outcome [2] | Potency [3] | Potency [4] | outcome [5] | Potency [6] | Potency [7] | Potency [8] | Potency [9] | outcome [10] | Potency [11] | Potency [12] | Potency [13] | Potency [14] | Potency [15] | Potency [16] | Potency [17] | outcome [19]

Cc1cccc(Nc2ccncc2S(=O)(=O)NC(=O)NC(C)C)c1
inactive: Potency [1] | outcome [2] | Potency [3] | Potency [4] | outcome [5] | Potency [6] | Potency [7] | Potency [8] | Potency [9] | outcome [10] | Potency [11] | Potency [12] | Potency [13] | Potency [14] | Potency [15] | Potency [16] | Potency [17] | Potency [18] | outcome [19]

CCN1CN(CC)CN(CC)C1
inactive: Potency [1] | outcome [2] | Potency [3] | Potency [4] | outcome [5] | Potency [6] | Potency [7] | Potency [8] | Potency [9] | outcome [10] | Potency [11] | Potency [12] | Potency [13] | Potency [14] | Potency [15] | Potency [16] | Potency [17] | Potency [18]
